# Bioassay records deposited in PubChem BioAssay by National Center for Advancing Translational Sciences (NCATS).
# BAZ2B block – qHTS Assay for Inhibitors of BAZ2B | Bromodomain adjacent to zinc finger domain protein 2B (Homo sapiens), Q9UIF8 | AlphaScreen BAZ2B-H3K14Ac peptide displacement | Potency, µM (top dose mostly 114 µM), for inactives: at the highest dose activity change, negative = inhibition, actives largely listed as inhibitors | actives 4.4% (n = 360,000) | AID 504333, 2011; also: potency is read from the fitted curve at half-maximal effect; % is scaled to controls: 0 for no effect and ±100 for the full control effect; nearly all actives have a fitted effect of over 60% in size
#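 Compounds, titrated to a top concentration of 110 uM, were incubated 30 min at room temperature with preformed BAZ2B/acetyl-K14 H3 peptide complex (50 nM each). Proximity signal was measured by AlphaScreen after 20 min with beads.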
# JMJD2A Tudor inh – qHTS Assay for Inhibitors of JMJD2A-Tudor Domain; AID 504339, 2011; actives 4.4% (n = 390,000); AlphaScreen JMJD2A-Tudor / H3K4me3 peptide binding; Potency, µM (highest dose often 114 µM), without a hit: at the highest dose activity change, negative = inhibition, usual class: inhibitors; Lysine-specific demethylase 4A (Homo sapiens), O75164; also: potency is read from the fitted curve at half-maximal effect; % is scaled to controls: 0 for no effect and ±100 for the full control effect; nearly all actives have a fitted effect of over 50% in size
# CtBP-E1A blk – qHTS Assay for Inhibitors of the CtBP/E1A Interaction; AlphaScreen GST-E1A/His-CtBP binding, 1536-well; hits give low values; CtBP / adenovirus E1A interaction (AlphaScreen); actives 0.49% (n = 340,000); activity change, % (test concentration not listed); in the data active = activity change below about -65%; inconclusive = mostly about -30% to -63%; also: % is scaled to controls: 0 for no effect and ±100 for the full control effect
#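 AlphaScreen with 125 nM GST-E1A and 125 nM His-CtBP (5X stocks) in Tris pH 8.0, 300 mM NaCl, BSA, Tween 20, TCEP. Compounds preincubated 2 h at 37 deg C, then glutathione donor/nickel acceptor beads added for 1 h at 37 deg C in dark.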
# HP1b binding inh – HTS for Inhibitors of HP1-beta Chromodomain Interactions with Methylated Histone Tails; AlphaScreen HP1-beta / biotin-H3K9me3 peptide binding; Chromobox protein homolog 1 (Homo sapiens), P83916; Potency, µM (series often up to 114 µM), without a hit: at the top dose activity change, negative = inhibition, actives largely listed as inhibitors; actives 0.56% (n = 390,000); also: potency is read from the fitted curve at half-maximal effect; nearly all actives have a fitted effect of over 70% in size
#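 AlphaScreen: HP1-beta (50 nM) preformed 30 min with biotin-H3(1-18)K9me3 peptide (50 nM) in PBS pH 7.4, 0.01% Tween-20. Compound added for 30 min at RT, then streptavidin donor/nickel chelate acceptor beads (10 ug/mL) for 30 min.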
# G9a block – qHTS Assay for Inhibitors of Histone Lysine Methyltransferase G9a. G9a H3K9 monomethylation, AlphaScreen, 2 h. Histone-lysine N-methyltransferase EHMT2 (Homo sapiens), Q96KQ7. actives 8.8% (n = 350,000). Potency, µM (top dose mostly 102 µM), inactives show at the top dose activity, negative = inhibition, hits mostly inhibitors; also: potency is read from the fitted curve at half-maximal effect; % is scaled to controls: 0 for no effect and ±100 for the full control effect; nearly all actives have a fitted effect of over 75% in size
#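 Quantitative HTS format: methyltransferase activity on a biotin-tagged H3K9 peptide is measured by AlphaScreen, using a rabbit anti-monomethyl-H3K9 antibody with streptavidin donor and anti-IgG acceptor beads. Final levels are 20 nM enzyme, 500 nM peptide, 20 uM SAM; 2 h RT.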
# Six1-Eya2 blk – qHTS Assay for Inhibitors of the Six1/Eya2 Interaction; Homeobox protein SIX1 (Homo sapiens) + Protein phosphatase EYA2 (Homo sapiens), …; AlphaScreen GST-Six1/His-Eya2 binding, biochemical; hits give low values; activity change, % (no concentration beside the values); actives 0.56% (n = 360,000); AID 651725, 2012; in the data active = activity change below about -65%; inconclusive = mostly about -30% to -63%; also: % is scaled to controls: 0 for no effect and ±100 for the full control effect
#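 AlphaScreen with GST-Six1 and His-Eya2 (5X mix: 250 nM and 500 nM), glutathione donor and nickel acceptor beads; buffer 50 mM Tris pH 8.0, 300 mM NaCl, 1 mM TCEP; 1 h at 37 C in the dark.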
# The depositor's hits bear a star; ? = inconclusive; · = no result shown; [ ] = dose if it differs, or a comment. Rows were chosen to be rich in hits. Some 10% of all compounds tested hit in one or more screens of this group. Unless noted, calls follow the shape of the dose curve; as a rule, active = well fitted inhibition curve with a large enough effect; inconclusive = small, poorly fitted or top-dose-only effect; inactive = no such curve, though single readings can be large or run the other way.
SMILES,BAZ2B block,JMJD2A Tudor inh,CtBP-E1A blk,HP1b binding inh,G9a block,Six1-Eya2 blk
O=C(O)CCc1ccc(S(=O)(=O)Nc2ccc(OCc3ccccc3)cc2)cc1,-14.1%,-24.3%,21.1,10.4%,44.7µM*,2.8
CCn1cc2nc(SCC(=O)Nc3ccc(OC)cc3OC)n(Cc3ccc(Cl)cc3)c(=O)c2n1,-16.5%,-20.8%,·,8.5%,-35.3%[59 µM],·
CCn1ccc2cc(S(=O)(=O)N3CCC(C(=O)NCc4cccc(C)c4)CC3)ccc21,-6.5%,-15.7%,·,15.3%[57 µM],3.2%[59 µM],·
Cc1cc(C)c(C#N)c(N2CCCC2)n1,9.8%,4.4%,5.7,38.8%,32.3%[59 µM],4.8
ClCc1csc(-c2ccc(Cl)cc2)n1,8.1%,52.0%,-2.9,140.4%,7.9%,2.1
CC(=O)N(c1ccc2oc(=O)sc2c1)S(=O)(=O)c1ccc(C(=O)O)cc1,-14.5%,-24.5%,-16.9,10.7%,17.8µM*,9.4
COC1=C(Nc2ccc(OC)cc2)C(=O)C(OC)=C(Nc2ccc(OC)cc2)C1=O,·,-12.3%,-10.5,10.9%,·,-3.9
O=C(Nc1cccnc1)Nc1ccc(Cl)cc1Cl,-18.6%,?,·,42.4%,50.1µM*,-7.1
O=C(Nc1ccc2c(c1)OCO2)N1CCCc2ccccc21,-16.1%,-7.0%,-7.3,14.5%,56.2µM*,-4.3
O=C(CSC1=Nc2ccccc2N=C(c2ccc(F)cc2)C1)NCc1ccccc1Cl,-8.6%,-3.8%,·,22.1%[57 µM],6.2%[59 µM],·
Cc1ccsc1CN(C)CC(=O)Nc1ccc([N+](=O)[O-])cc1Cl,-32.6%,-28.6%,?,?,39.8µM*,?
CCCSc1cc(N2CCCC2)nc(-c2ccccc2)n1,26.1%,121.0%,-2.1,144.6%,95.1%,13.8
O=c1cc2nc(-c3ccccc3F)nc(SCc3ccc(Br)cc3)n2[nH]1,50.1µM*,?,·,9.2%,-11.9%[59 µM],·
Oc1ccc(/C=N/Nc2cc(N3CCCC3)nc(N3CCCC3)n2)cc1,-1.3%,-9.9%,-3.7,18.8%,3.0%,-8.0
Cc1ccccc1CNC(=O)c1ccc(CN2CC(=O)N3CCCCC3C2=O)cc1 (configuration not stated),0.5%,-23.8%,·,32.1%,-1.6%[59 µM],·
O=C(NC(=S)Nc1ccc([N+](=O)[O-])cc1O)C1CCCCC1,-11.6%,-33.3%,-10.7,2.9%,-13.4%[12.7 µM],?
COc1ccc(NC(=O)Cn2nnc(-c3nc(-c4ccncc4)no3)c2N)cc1OC,-15.3%,4.8%,·,46.9%,?,·
O=C(Nc1nnc(-c2ccncc2)o1)C1CCCCC1,50.1µM*,20µM*,-14.3,34.2%,?,?
CCCCC(=O)NNC(=S)NCc1ccccc1,-14.7%,-16.3%,7.3,34.7%,22.3%[12.7 µM],-1.1
O=C(Cn1c(=O)n(Cc2ccc3c(c2)OCO3)c(=O)c2ccc(C(=O)NC3CCCCC3)cc21)Nc1ccccc1F,2.5%,6.5%,·,18.1%,4.0%[59 µM],·
COc1ccc(NS(=O)(=O)c2cc(OC)ccc2NC(=O)c2cc(C)oc2C)cc1,-6.0%,?,-4.0,-16.2%,79.4µM*,-20.2
CCN(CC)S(=O)(=O)c1cccc(N=Nc2sc(N)nc2C)c1,11.2µM*,35.5µM*,?,?,39.8µM*,?
O=C(O)c1ccccc1/C=N/Nc1ccc(S(=O)(=O)N2CCCC2)cc1[N+](=O)[O-],?,-34.5%,-10.0,-1.9%,?,-6.5
COc1cc2c(cc1OC)C(CSc1ccccc1C(=O)O)=NC(C)(C)C2,79.4µM*,?,1.0,-0.6%,?,-14.8
COCCSc1ccccc1C(=O)Nc1ccc2c(c1)OCCO2,2.2%,2.3%,0.8,58.8%,3.55µM*,-0.1
O=C(/C=C/c1cccs1)NC(=S)NNC(=O)Cc1cccs1,9.0%,-4.8%,-22.9,25.7%,4.47µM*,-21.9
CCc1cccc(C)c1NC(=O)CNCc1ccccc1,56.5%,8.91µM*,11.7,?,17.8µM*,-0.8
CC(=O)Nc1ccc(SCC(=O)Nc2ccccc2-c2ccccc2)cc1,?,-15.4%,20.6,52.6%,-4.6%[59 µM],15.1
Cc1ccc(-c2nc3nc(C)cc(N4CCN(c5cc(Cl)ccc5C)CC4)n3n2)cc1,-5.3%,-4.8%,·,23.1%,-36.5%[59 µM],·
